From PubChem BioAssay
The list is not random: actives were taken first. Their share in the collection is about 6.7%.
T cruzi growth-1 = inhibitors of T. cruzi proliferation | T. cruzi beta-gal in NIH3T3, GalScreen luminescence, 90 h | inhibition, % at 8.34 µM | 5.9% of 77,000 active | AID 624255;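 active means mean inhibition above about 93%, with at least 55% of replicates each passing it, limit read from the data, passing the limit was not always enough; inconclusive means only one of those two conditions holds; inactive means neither condition holds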
Pf Dd2 growth = blocks growth of Plasmodium falciparum Dd2 parasites | 2.3% of 94,000 active | P. falciparum Dd2 growth, SYBR Green, 72 h; active compounds read low | activity change, % at 10 µM | AID 1159554; in the data active means activity change below about -80%; inconclusive means no clear call, values can overlap the other calls
C diff growth = C. difficile growth inhibition; Clostridium difficile clinical isolate growth, OD600, 24 h; active compounds read low; growth activity, negative = inhibition, % at 16 µg/mL (by protocol); 0.25% of 86,000 active;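 active means mean growth activity at or below -80% and every replicate also at or below -80%; inconclusive means mean at or below -80% but some replicate above -80%; inactive means mean growth activity above -80%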;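 further: 0% = DMSO wells and -100% = levofloxacin 16 µg/mL wells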
T cruzi growth-2 = blocks T. cruzi growth in NIH3T3 host cells | shares compounds with T cruzi growth-1 | T. cruzi beta-gal in NIH3T3, GalScreen luminescence, 90 h | inhibition, % at 8.35 µM | 72% of 5,600 active;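 active means mean replicate inhibition above about 95% and at least 55% of replicates individually reaching it, limit read from the data; inconclusive means only one of the two criteria is met; inactive means neither criterion is met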
T cruzi growth-3 = Trypanosoma cruzi proliferation inhibition | shares compounds with T cruzi growth-1 | T. cruzi beta-gal in NIH3T3, GalScreen luminescence, 90 h | inhibition, % at 2.09 µM | 21% of 5,600 active | AID 651740;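 active means mean inhibition above about 95%, with at least 55% of replicates also reaching it, limit read from the data; inconclusive means meets just one of the two conditions; inactive means meets neither condition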;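 further: plate controls were neutral control median for no effect and positive control median for full effect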
NIH3T3 tox = kills mouse NIH/3T3 fibroblasts; shares compounds with T cruzi growth-1; NIH/3T3 viability, CellTiter-Glo ATP luminescence, 90 h; cytotoxicity (signal decrease), % at 8.35 µM; 14% of 5,600 active;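 active means mean signal decrease across replicates above about 35% based on untreated-well scatter, with enough replicates individually passing, limit read from the data; inconclusive means no rule stated though some were filed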;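 further: 0% = median of neutral control wells and 100% = median of positive control wells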
3T3 cytotox 2 = kills mouse NIH/3T3 fibroblasts; shares compounds with T cruzi growth-1; NIH/3T3 viability, CellTiter-Glo ATP luminescence, 90 h; inhibition, % at 24.9 µM; 56% of 5,600 active; AID 651744;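 active means mean loss of cell viability signal at or above a set limit, and enough replicates individually reaching it; inconclusive means meets only the mean limit or only the replicate share; inactive means meets neither condition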;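 further: 0% = median of neutral control wells and 100% = median of positive control wells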
* = called active by the depositor; ? = inconclusive; / = no result given; ! = a repeat was not active.

SMILES	T cruzi growth-1	Pf Dd2 growth	C diff growth	T cruzi growth-2	T cruzi growth-3	NIH3T3 tox	3T3 cytotox 2
CNC[C@@H]1Oc2ccc(NC(=O)Cn3cnnn3)cc2CC(=O)N([C@@H](C)CO)C[C@@H]1C	/	17	/	/	/	/	/
CN1C(=O)c2cc(NC(=O)c3ccc(F)c(F)c3)ccc2OC[C@@H]2O[C@@H](CC(=O)N[C@@H]3CCN(Cc4ccccc4)C3)CC[C@H]21	101*	/	9	108*	64	1	0
CN(C)CC#Cc1ccc([C@@H]2[C@@H](CO)N3CCCCN(C(=O)Nc4cc(F)ccc4F)C[C@@H]23)cc1	106*	-27	12	101*	35	-17	45*
C[C@H]1CN([C@@H](C)CO)C(=O)c2cc(NC(=O)C3CC3)ccc2O[C@@H]1CN(C)Cc1ccc2c(c1)OCO2	-1	6	0	/	/	/	/
C[C@@H]1CN([C@@H](C)CO)C(=O)c2cc(NC(=O)Nc3ccccc3)ccc2O[C@@H](C)CCCCO[C@H]1CN(C)C(=O)Nc1cccc2ccccc12	31	-37	-2	/	/	/	/
COc1ccc2c3c(n(C)c2c1)[C@@H](CO)N(CC1CC1)CC31CCN(C(=O)Nc2ccccc2)CC1	/	-73	-1	/	/	/	/
CCCC(=O)N1CC2(C1)CN(C(=O)CC)[C@@H](CO)c1c2c2ccc(OC)cc2n1C	/	9	-2	/	/	/	/
C[C@@H]1CN([C@H](C)CO)S(=O)(=O)c2ccc(C#Cc3ccccc3F)cc2O[C@H]1CN(C)C(=O)c1ccc2c(c1)OCO2	125*	-81*!	-4	100*	106*	30	91*
CC(C)NC(=O)Nc1ccc2c(c1)C(=O)N([C@H](C)CO)C[C@H](C)[C@@H](CN(C)C(=O)c1ccccc1)OCCCC[C@@H](C)O2	-7	-11	0	/	/	/	/
CNC[C@@H]1OCCCC[C@H](C)Oc2ccc(NC(=O)Cc3ccccc3)cc2C(=O)N([C@@H](C)CO)C[C@@H]1C	99*	-2	1	-25	-12	-26	-4
C[C@@H]1CN([C@@H](C)CO)C(=O)c2cc(NS(=O)(=O)c3cn(C)cn3)ccc2O[C@@H](C)CCCCO[C@H]1CN(C)S(=O)(=O)c1ccc(F)cc1	/	-17	3	/	/	/	/
C[C@@H]1CN([C@H](C)CO)S(=O)(=O)c2ccc(C#CCN(C)C)cc2O[C@H]1CN(C)S(=O)(=O)c1cccc(F)c1	/	-18	2	/	/	/	/
O=C(NCc1ccncc1)[C@@H]1[C@@H](CO)[C@@H]2Cn3c(ccc(-c4cccnc4)c3=O)[C@@H]2N1C(=O)C1CC1	7	8	0	/	/	/	/
C[C@@H]1CN([C@H](C)CO)S(=O)(=O)c2ccc(/C=C/c3ccccc3)cc2O[C@H]1CN(C)C(=O)CN1CCOCC1	-24	-46	-2	/	/	/	/
COc1ccc(NC(=O)Nc2ccc3c(c2)CC(=O)N([C@@H](C)CO)C[C@@H](C)[C@H](CN(C)CC2CCCCC2)O3)cc1	120*	-90*	-17	99*	39	12	104*
COc1ccc(S(=O)(=O)Nc2ccc3c(c2)C(=O)N([C@H](C)CO)C[C@@H](C)[C@H](CN(C)S(=O)(=O)c2ccc(Cl)cc2)OCCCC[C@H](C)O3)cc1	95	-77	-4	/	/	/	/
CCCNC(=O)Nc1ccc2c(c1)C(=O)N(C)[C@H]1CC[C@@H](CC(=O)NCC3CCCCC3)O[C@H]1CO2	4	-26	3	/	/	/	/
O=C(Nc1ccc(F)cc1)N1CCCCN2[C@H](CO)[C@@H](c3ccc(C#CC4CC4)cc3)[C@H]2C1	113*	-25	13	111*	84	28	105*
CN(C)C(=O)c1ccc(-c2ccc(C3[C@@H]4CN(C(=O)C5CCOCC5)C[C@H]3N4)cc2)cc1 (some centres not stated)	/	15	-6	/	/	/	/
